In PubChem BioAssay one finds z-score and composite z-score data, which are given here for 13 compounds.

Calls of active or inactive are those of the source. Unless noted, no rule for the calls is given here.

A short description of assay [1]: resazurin metabolic signal in HepG2 cells – cell-based, resazurin fluorescence, 24 h, PK04 Diversity Set, profiling panel (AID 1172). Also: test concentration not given here. As to conditions: HepG2 viability, higher = more signal. On the technique in general: Resazurin is reduced to fluorescent resorufin, in cell work by metabolically active cells.
A short description of assay [2]: budding yeast growth changes without added modifier – OD600, strain BY4716, 24 h, basal condition, primary screen (AID 1173). As to conditions: S. cerevisiae BY4716 growth, OD600, 24 h; higher = more signal, called active from +8 up or from −8 down.
The nature of assay [3]: viability profiling in MM1S myeloma cells – cell-based, resazurin fluorescence, basal, 24 h, PK04 Diversity Set, profiling panel (AID 1174).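 Also: MM1S multiple myeloma cell line; test concentration not given here.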 As to conditions: higher = more signal, called active from +8 up or from −8 down.
The target of assay [4] is Dihydroorotate dehydrogenase (quinone), mitochondrial (Plasmodium falciparum (isolate 3D7)) (UniProt Q08210). The experiment in a line: inhibition of P. falciparum DHODH – biochemical, C-terminal His tag, absorbance 600 nm, primary screen (AID 1175).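 Also: recombinant parasite enzyme with a five histidine tag at its C terminus; test concentration not given here.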 As to conditions: PfDHODH enzyme, DCIP absorbance 600 nm; higher = more signal, called active from +8 up or from −8 down.
Assay [5] is described as follows: inhibition of PAO1 biofilm formation – strain PAO1, LB-PBS medium, absorbance 600 nm, primary screen (AID 1176). Also: test concentration not given here. As to conditions: P. aeruginosa PAO1 growth/biofilm, A600, 12 h; higher = more signal.
Assay [6] in a line: growth modulation of vineyard yeast isolate – strain RM11-1a, OD600, basal, 24 h, primary screen (AID 1177).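 Also: cultures grown under basal conditions with no added stressor; test concentration not given here.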 As to conditions: S. cerevisiae RM11-1a growth, OD600, 24 h; higher = more signal, called active from +8 up or from −8 down.
A short description of assay [7]: growth of efflux-deficient E. coli DRC39 – strain DRC39, OD650, 24 h, E. coli filamentation inducers, primary screen (AID 1178).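 Also: growth measured as culture turbidity by optical density at 650 nm; test concentration not given here.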 As to conditions: E. coli DRC39 acrAB, higher = more signal, called active from +8 up or from −8 down.
A short description of assay [8]: growth of efflux-deficient E. coli DRC39 – strain DRC39, OD650, 48 h, E. coli filamentation inducers, primary screen (AID 1179).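 Also: screen aims at cell division blockers that make cells filament.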 As to conditions: E. coli DRC39 delta-acrAB growth, higher = more signal, called active from +8 up or from −8 down.
Assay [9] is described as follows: viability profiling in RPMI8226 myeloma cells – cell-based, resazurin fluorescence, basal, 24 h, PK04 Diversity Set, profiling panel (AID 1180).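 Also: RPMI8826 multiple myeloma cell line at 5000 cells per well; test concentration not given here.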 As to conditions: higher = more signal.
The target in assay [10] is E3 ubiquitin-protein ligase XIAP (Homo sapiens) (UniProt P98170). The experiment in a line: small molecules binding XIAP protein – biophysical, small-molecule microarray, fluorescence 635 nm, primary screen (AID 1181).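 Also: score merges 667 nm emission and signal to noise over triplicate slides.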 As to conditions: higher = more signal.
Sequence of E3 ubiquitin-protein ligase XIAP (Homo sapiens) (P98170 whole entry, looked up): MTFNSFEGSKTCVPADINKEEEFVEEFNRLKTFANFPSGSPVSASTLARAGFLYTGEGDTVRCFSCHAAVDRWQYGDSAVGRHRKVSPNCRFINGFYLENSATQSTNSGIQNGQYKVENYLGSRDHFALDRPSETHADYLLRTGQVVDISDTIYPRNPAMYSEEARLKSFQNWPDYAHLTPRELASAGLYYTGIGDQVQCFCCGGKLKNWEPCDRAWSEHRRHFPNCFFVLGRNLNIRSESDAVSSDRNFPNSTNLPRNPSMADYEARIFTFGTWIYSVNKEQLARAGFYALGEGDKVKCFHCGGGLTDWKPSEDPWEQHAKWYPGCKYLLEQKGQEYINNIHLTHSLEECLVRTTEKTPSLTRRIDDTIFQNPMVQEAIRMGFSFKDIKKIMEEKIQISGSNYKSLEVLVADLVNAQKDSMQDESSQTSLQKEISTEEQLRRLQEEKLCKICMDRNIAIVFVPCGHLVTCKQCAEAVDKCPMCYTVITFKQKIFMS

Sequence of Dihydroorotate dehydrogenase (quinone), mitochondrial (Plasmodium falciparum (isolate 3D7)) (Q08210 whole entry, looked up): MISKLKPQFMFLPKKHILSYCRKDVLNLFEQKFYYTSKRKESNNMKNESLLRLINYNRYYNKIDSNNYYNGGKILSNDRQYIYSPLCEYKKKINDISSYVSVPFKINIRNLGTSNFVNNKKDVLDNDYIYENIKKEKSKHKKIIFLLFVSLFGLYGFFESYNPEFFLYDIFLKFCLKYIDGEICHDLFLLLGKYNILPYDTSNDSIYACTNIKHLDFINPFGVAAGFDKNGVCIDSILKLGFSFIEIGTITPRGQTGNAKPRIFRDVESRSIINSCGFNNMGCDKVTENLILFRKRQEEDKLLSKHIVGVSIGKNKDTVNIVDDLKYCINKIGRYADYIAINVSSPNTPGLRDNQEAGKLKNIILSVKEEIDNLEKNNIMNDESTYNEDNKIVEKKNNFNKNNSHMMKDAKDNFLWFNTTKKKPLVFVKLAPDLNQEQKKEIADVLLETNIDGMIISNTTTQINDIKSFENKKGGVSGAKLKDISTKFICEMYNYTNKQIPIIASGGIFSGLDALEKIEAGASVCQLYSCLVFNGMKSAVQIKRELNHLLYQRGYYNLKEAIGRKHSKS

As for `CC(C)c1ccc(NN2C(C(O)C3=C[C@H]4C[C@@H](C3)C4(C)C)C=CC3C(=O)N(c4ccccc4)C(=O)C32)cc1` (stereo not given in full), the z-score was -1.11 in assay [1]; -1.8 (inactive) in [2]; 0.32 (inactive) in assay [3]; 0.863 (inactive) in [5]; 0.786 (inactive) in assay [6]; -0.326 (inactive) in assay [7]. The z-score in assay [8] is -0.629 (inactive); in assay [9], 0.319. Besides, the values for the composite z-score in assay [4] and in assay [10] were 0.0752 (inactive) and 0.339, respectively.

For the compound `Cc1ccc(S[C@]2(C(=O)NCc3ccccc3)CC(=O)N(Cc3ccccc3Cl)[C@@H]2c2ccc(CO)cc2)cc1`, the z-score in assay [1] was -1.46; in assay [2], -0.288 (inactive); in [3], 0.464 (inactive); in assay [5], 0.338 (inactive); in assay [6], 0.884 (inactive); in assay [7], -0.545 (inactive). In addition, the z-score is -0.756 (inactive) in [8] and 0.335 in [9]. Further, the composite z-score in assay [4] is 0.429 (inactive); in assay [10], 0.0623.

For the compound `CCCNC(=O)[C@@]1(Sc2ccc(C)cc2)CC(=O)N(Cc2cc(C(F)(F)F)cc(C(F)(F)F)c2)[C@@H]1c1ccc(CO)cc1`, the z-score in [1] is -0.258; in assay [2], -0.265 (inactive); in assay [3], 0.905 (inactive); in [5], 0.366 (inactive); in assay [6], -0.977 (inactive); in assay [7] it was 0.484 (inactive). In addition, the z-score in assay [8] was -0.0429 (inactive); in assay [9] it was 0.18. Moreover, the composite z-score was -0.756 (inactive) in assay [4] and -0.127 in [10].

`[N-]=[N+]=Nc1ccccc1C[C@@]1(C(=O)NCc2ccccc2)N=C(c2ccc(OCCCO)cc2)O[C@@H]1c1ccccc1`: the z-score was 0.508 in assay [1]; -0.0233 (inactive) in assay [2]; -1.71 (inactive) in assay [3]; 2.51 (inactive) in assay [5]; 1.17 (inactive) in [6]; 0.712 (inactive) in assay [7]. The z-score in assay [8] was -0.489 (inactive); in [9], -0.564. Also, the composite z-score in assay [4] was 0.889 (inactive); in [10], 0.204.

For `C=CCNC(=O)[C@H]1[C@@H]2C(=O)O[C@@H](c3ccccc3)[C@@H](c3ccccc3)N2[C@@H](c2ccc(O)cc2)[C@]12C(=O)N(C(=O)OCCOC)c1ccc(C#Cc3ccc(OC)cc3)cc12`, the z-score in assay [1] is 0.267; in assay [2] it was 0.469 (inactive); in assay [3] it was -0.466 (inactive); in [5], 0.485 (inactive); in assay [6] it was 0.539 (inactive); in assay [7], -1.2 (inactive). In addition, the z-score in assay [8] is -0.844 (inactive); in assay [9], -0.772. In addition, the composite z-score in assay [4] is -0.208 (inactive); in [10] it was -0.0427.

Regarding `CO[C@H]1O[C@H](CO)[C@@H](OC(=O)Nc2cccc(F)c2)[C@H](OC(=O)Nc2ccc3c(c2)OCO3)[C@@H]1OC(=O)Nc1ccc2c(c1)OCO2`, the z-score is -0.705 in [1]; 1.38 (inactive) in assay [2]; -1 (inactive) in [3]; 0.661 (inactive) in assay [5]; 1.82 (inactive) in assay [6]; 1.04 (inactive) in [7]. Further, the figures for the z-score in [8] and in [9] were 0.761 (inactive) and -0.931, respectively. Moreover, the results for the composite z-score in [4] and in assay [10] were 0.368 (inactive) and 0.0526, respectively.

With `CCOC(=O)C1=CC[C@@H](c2ccccc2)N(S(=O)(=O)c2ccc(C)cc2)[C@@H]1C#N`, the z-score in assay [1] was 0.794; in assay [2], -1.95 (inactive); in assay [3], -1.43 (inactive); in [5], -0.088 (inactive); in assay [6] it was 0.455 (inactive); in [7], -0.337 (inactive). For the same compound, the values for the z-score in assay [8] and in [9] were 0.831 (inactive) and -1.57, respectively. The composite z-score in assay [4] is -1.21 (inactive); in assay [10] it was -0.207.

For `CN(C)CCCCCCNC(=O)[C@@H]1C[C@@H]2C(=O)N[C@@H](CCCC[N+](C)(C)C)C(=O)N2[C@@H]1c1cccc(OCCO)c1`, the z-score in assay [1] was 0.473; in assay [2], -0.834 (inactive); in assay [3] it was 0.349 (inactive); in assay [5], 0.0472 (inactive); in assay [6], -1.75 (inactive); in assay [7], 1.03 (inactive). For the same compound, the z-score in [8] was 1.62 (inactive); in [9], -0.0472. Moreover, the composite z-score in [4] was -2.9 (inactive); in assay [10], 0.141.

Regarding `O=C1OC[C@@H](c2ccccc2)n2cc(/C=C/c3ccccc3)cc21`, the z-score is -0.295 in assay [1]; -2.5 (inactive) in assay [2]; 0.539 (inactive) in assay [3]; -0.353 (inactive) in assay [5]; 0.561 (inactive) in assay [6]; -0.0891 (inactive) in assay [7]. Further, the z-score was -0.733 (inactive) in assay [8] and -0.302 in assay [9]. The composite z-score was -2.31 (inactive) in [4] and -0.286 in assay [10].

For the compound `C=CCOC(=O)[C@H]1[C@@H]2C(=O)O[C@@H](c3ccccc3)[C@@H](c3ccccc3)N2[C@@H](c2ccc(OCCOC(=O)[C@H]3C[C@H]4C(=O)NCC(=O)N4[C@H]3c3cccc(OCCO)c3)cc2)[C@]12C(=O)Nc1ccc(I)cc12`, the z-score was -0.199 in assay [1]; 1.18 (inactive) in assay [2]; 0.265 (inactive) in assay [3]; 1.88 (inactive) in [5]; 1.5 (inactive) in assay [6]; -0.274 (inactive) in [7]. In addition, the z-score in assay [8] was 0.765 (inactive); in assay [9] it was 0.973. The composite z-score is 0.603 (inactive) in assay [4] and 0.0431 in assay [10].

Take `C=C(C(=O)CC[C@@H](OC(=O)c1ccccc1-c1ccccc1C(=O)O)c1ccc(OCCO)cc1)C(C)C`: the z-score in [1] is -0.304; in assay [2] it was -1.3 (inactive); in assay [3], 0.089 (inactive); in assay [5], 0.85 (inactive); in assay [6], -0.718 (inactive); in assay [7], -0.166 (inactive). In addition, the z-score was -0.135 (inactive) in [8] and 0.488 in assay [9]. Further, the composite z-score was -1.29 (inactive) in assay [4] and -0.101 in assay [10].

In the case of `CC[C@@H](O[Si](C#C[Si](C(C)C)(C(C)C)C(C)C)(C(C)C)C(C)C)c1cn([C@H](CO)Cc2ccccc2)nn1`, the z-score in [1] is 1.03; in assay [2], 1.79 (inactive); in assay [3], 0.604 (inactive); in assay [5] it was 0.183 (inactive); in assay [6] it was 0.959 (inactive); in assay [7], -0.316 (inactive). The z-score in assay [8] is 0.413 (inactive); in assay [9], 1.24. Also, the composite z-score in [4] was -0.572 (inactive); in assay [10] it was -0.207.

In the case of `COCCOC(=O)N1C(=O)[C@@]2(c3cc(C#CC4=CCCCC4)ccc31)[C@H](c1ccc(O)cc1)N1[C@H](c3ccccc3)[C@H](c3ccccc3)OC(=O)[C@H]1[C@@H]2C(=O)N1CCc2cc(OC)c(OC)cc2C1`, the z-score in assay [1] is 0.291; in assay [2], 0.0658 (inactive); in assay [3], -0.671 (inactive); in assay [5] it was 0.902 (inactive); in assay [6], 0.432 (inactive); in [7], -0.184 (inactive). Further, the z-score in assay [8] is -0.119 (inactive); in assay [9], -0.161. Besides, the composite z-score in assay [4] is -0.0425 (inactive); in assay [10], -0.0434.
